LAP4-GFP MLPCN: alters LAP4-GFP fluorescence in TOR pathway yeast screen; S. cerevisiae LAP4-GFP multiplex, flow cytometry GFP, 3 h; median GFP as percent of DMSO wells; GFP response vs DMSO, % at 10 µM; actives 0.34% (n = 320,000);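 active means GFP response vs DMSO above a set limit, about the screen mean plus 3 SD, cut at about 150% in these data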
CIT2 TOR yeast: alters CIT2-GFP fluorescence in TOR pathway yeast screen | S. cerevisiae CIT2-GFP strain, flow cytometry, 3 h; 100 means same as DMSO wells | GFP response vs DMSO, % at 10 µM | actives 0.065% (n = 320,000) | AID 2029;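 active means GFP response relative to DMSO above a set limit, near the screen mean plus 3 SD, cut at about 150% in these data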;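 further: ratio of well median GFP fluorescence to mean of DMSO wells on the plate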
MEP2 TOR yeast: modulators of TOR pathway MEP2-GFP in S. cerevisiae. S. cerevisiae MEP2-GFP strain, flow cytometry GFP, 3 h; 100% = DMSO control level. GFP response vs DMSO, % at 10 µM. actives 0.51% (n = 330,000);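 active means GFP response versus DMSO above a set limit, roughly screen mean plus 3 SD, cut at about 180% in these data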;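 further: median GFP fluorescence of the barcode-gated MEP2-GFP cells per well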
Efflux pump inh: blocks antifungal efflux pumps in multiplex yeast assay | S. cerevisiae Candida pump triplex, Nile Red efflux | inhibition, % at 10 µM | actives 0.44% (n = 330,000);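 active means plate passing quality check with inhibition over a set limit, or well fluorescence over plate mean plus 4 SD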;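 further: Nile Red retained in pooled yeast measured as flow cytometry median fluorescence; higher means more Nile Red kept so more efflux inhibition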
RPL19A TOR yeast: yeast TOR pathway RPL19A-GFP modulation | S. cerevisiae RPL19A-GFP strain, flow cytometry, 3 h; active compounds read low | percent response vs DMSO, % at 10 µM | actives 0.3% (n = 330,000);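 active means percent response vs DMSO below 50%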;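 further: median channel GFP fluorescence of the barcoded RPL19A-GFP strain; lower means less RPL19A-GFP as with rapamycin TOR inhibition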
AGP1 TOR yeast: modulators of TOR pathway AGP1-GFP in S. cerevisiae; actives 0.02% (n = 320,000); S. cerevisiae AGP1-GFP multiplex flow cytometry, 3 h; GFP as percent of DMSO wells; GFP response vs DMSO, % at 10 µM;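 active means GFP response relative to DMSO above a set limit, near screen average plus 3 SD, cut at about 150% in these data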;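 further: median GFP channel fluorescence of the gated AGP1 strain per well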
Yeast cmpd fluor: flagged as fluorescent in efflux inhibitor counter-screen; S. cerevisiae AD/pABC3, compound fluorescence, flow cytometry; actives 4% (n = 1,700); fluorescence ratio to DMSO, % at 10 µM; AID 588517; shares compounds with Efflux pump inh;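 active means fluorescence ratio to DMSO above its plate's cutoff, the plate mean ratio plus 5 SD, cut at about 210% in these data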;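 further: unstained yeast with no Nile Red so the signal is compound autofluorescence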
CaMdr1 efflux inh: inhibitors of Candida albicans Mdr1 efflux pump; shares compounds with Efflux pump inh; S. cerevisiae AD/CaMDR1, Nile Red efflux, flow cytometry; inhibition, % at 10 µM; actives 1% (n = 1,700); AID 588518; in the data active means inhibition above about 26%;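 further: higher means more Nile Red retained so more efflux inhibition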
CaCdr2 efflux inh: Candida Cdr2 efflux pump inhibition | shares compounds with Efflux pump inh | S. cerevisiae AD/CaCDR2, Nile Red retention, flow cytometry | Nile Red retention ratio vs DMSO, % at 10 µM | actives 4% (n = 1,700); in the data active means Nile Red retention ratio vs DMSO above about 190%;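 further: higher ratio means more blocking of Cdr2 efflux of the dye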
CaCdr1 efflux inh: blocks the Candida albicans Cdr1 efflux pump in yeast; shares compounds with Efflux pump inh; S. cerevisiae AD/CaCDR1, Nile Red efflux, flow cytometry; inhibition, % at 10 µM; actives 1% (n = 1,700);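 active means inhibition above the screen-wide mean plus twice its standard deviation, cut at about 32% in these data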
Large screens that a line does not name were inactive (follow-up assays come after a bar, where shown). This is a sample that favours compounds with a hit; in the whole collection about 1.3% have one here.

CCn1cc(/C=N\NC(=O)c2ccc(F)cc2)cn1	none
CC(C)[C@H](NC(=O)c1ccccc1Cl)C(=O)Nc1nc(-c2ccccn2)cs1	none
CCOc1ncccc1C(=O)OCC(=O)NCCCc1ccccc1	none
CCOC(=O)c1nn(-c2ccc(OCC)cc2)c(C)c1C(C)=O	Efflux pump inh 1.8 | Yeast cmpd fluor inactive | CaMdr1 efflux inh inactive | CaCdr2 efflux inh inactive | CaCdr1 efflux inh inactive
O=C(COC(=O)c1ccc(Cl)nc1)NNC(=O)c1ccc(Cl)cc1	none
Cn1cccc1Cc1nnc(SCC(=O)Nc2ccccc2)n1-c1ccc(F)cc1	none | Yeast cmpd fluor inactive | CaMdr1 efflux inh inactive | CaCdr2 efflux inh inactive | CaCdr1 efflux inh inactive
CCC(=O)N1CCN(c2ccc(NC(=O)c3ccc4c(c3)OCCO4)cc2)CC1	none
COc1ccc(CNC(=O)C(=O)NCC2CCCN2S(=O)(=O)c2ccccc2)cc1 (stereo not given)	none
O=C(Cn1c2ccc(F)cc2c2nc3n(c(=O)c21)CCS3)Nc1ccccc1F	Efflux pump inh 0.4 | Yeast cmpd fluor 480 | CaMdr1 efflux inh inactive | CaCdr2 efflux inh inactive | CaCdr1 efflux inh inactive
Cc1ccc(S(=O)(=O)CC(=O)Nc2nc3ccc(S(N)(=O)=O)cc3s2)cc1	none
COc1cccc(C(=O)COc2ccc3c(C)c(Cc4ccccc4)c(=O)oc3c2)c1	Efflux pump inh 7.5 | Yeast cmpd fluor inactive | CaMdr1 efflux inh inactive | CaCdr2 efflux inh inactive | CaCdr1 efflux inh inactive
Cc1cc(=O)oc2cc(OC(C(=O)O)c3ccccc3)ccc12 (stereo not given)	Efflux pump inh 1.1 | Yeast cmpd fluor inactive | CaMdr1 efflux inh inactive | CaCdr2 efflux inh inactive | CaCdr1 efflux inh inactive
CCOc1ccc(CNC(=O)NS(=O)(=O)c2ccc(OC)cc2)cc1	Efflux pump inh 5.9 | Yeast cmpd fluor inactive | CaMdr1 efflux inh inactive | CaCdr2 efflux inh inactive | CaCdr1 efflux inh inactive
CC1CCC(NC(=O)CCS(=O)(=O)c2ccc3c(c2)NC(=O)C(C)S3)CC1 (stereo not given)	none
CC1CCN(Cc2c(O)ccc3c2O/C(=C\c2ccco2)C3=O)CC1	none
Cc1sc2ncnc(SCC(=O)NC3CC3)c2c1C	none
CC1(C)CC[C@]2(C(=O)O)CC[C@]3(C)C(=CCC4[C@@]5(C)CC[C@H](O)C(C)(C)C5CC[C@]43C)C2C1 (stereo not given in full)	Efflux pump inh 1.4 | Yeast cmpd fluor inactive | CaMdr1 efflux inh inactive | CaCdr2 efflux inh inactive | CaCdr1 efflux inh inactive
COc1ccc(N=C2S/C(=C\c3ccc(Cl)c([N+](=O)[O-])c3)C(=O)N2CCN(C)C)cc1	none
Cc1ccc2nc(-c3ccc(NC(=O)CCS(=O)(=O)c4ccccc4)cc3)sc2c1	Efflux pump inh 0.5 | Yeast cmpd fluor inactive | CaMdr1 efflux inh inactive | CaCdr2 efflux inh inactive | CaCdr1 efflux inh inactive
COc1ccc(NC(=O)CSc2nc3c(c(=O)n2-c2ccccc2OC)SCC3)cc1	Efflux pump inh 1.1 | Yeast cmpd fluor inactive | CaMdr1 efflux inh inactive | CaCdr2 efflux inh inactive | CaCdr1 efflux inh inactive
Oc1ccc(CCNc2ncnc3ccc(Cl)cc23)cc1	Efflux pump inh 1.0 | Yeast cmpd fluor inactive | CaMdr1 efflux inh inactive | CaCdr2 efflux inh inactive | CaCdr1 efflux inh inactive
